In ChEMBL document CHEMBL1157539, “Thousands of chemical starting points for antimalarial lead identification” (Nature, 2010):

System: Plasmodium falciparum
Assay: GSK_TCMDC: Inhibition of Plasmodium falciparum 3D7 in whole red blood cells, using parasite LDH activity as an index of growth. Test compounds present at 2uM
Type: functional

SMILES	Inhibition [%]
CC(=O)Nc1nc(C(=O)Nc2cccc(-c3ccc4c(cnn4CC4CC4)c3)c2)cs1	95
COc1cc(F)c2ncc(C#N)c(CCN3CCC(NCc4ccc5c(c4)OCCO5)CC3)c2c1.Cl	97
O=C(Nc1cccc(-c2cccc(-c3nc4cc(C(F)(F)F)ccc4[nH]3)c2)c1)c1cccnc1Cl	95
O=C(Nc1cccc(CN2CCN(C(=O)c3cccc(Cl)c3)CC2)c1)c1cccs1.O=C(O)C(F)(F)F	94
COc1cccc(CCc2ccc(O)c3c2C[C@H]2C[C@H]4[C@H](N(C)C)C(O)=C(C(N)=O)C(=O)[C@@]4(O)C(O)=C2C3=O)c1.Cl	93
CN1CCCN(c2ccnc3cc4c(cc23)N(C(=O)c2ccc(Cl)cc2)CC4)CC1.Cl	100
CCCc1cc2c3c(N)nc(N)nc3ccc2n1C(CC)CC	100
O=C(NCc1ccc(Cl)c(Cl)c1)[C@H]1CNCCN1C(=O)c1ccccc1.O=C(O)C(F)(F)F	97
O=C(O)C[C@H](NC(=O)[C@@H]1CCCN1C(=O)c1cccc(-c2ccc(Cl)c(Cl)c2)c1)C(=O)O	84
CN1CCN(Cc2nc(-c3ccc4c(Nc5ccc(Oc6ccccc6)cc5)ccnc4c3)cs2)CC1	100
Cc1ccn2cc(-c3ccc(NC(=O)c4ccc(Br)o4)cc3)nc2c1	98
C[C@@H](COc1ccccc1)NCC(O)c1ccc([N+](=O)[O-])c(OCc2ccccc2)c1 (stereo partly drawn)	93
CS(=O)(=O)Cc1cccc(Nc2ncc(Cl)c(Nc3cccnc3C(N)=O)n2)c1.Cl	96
